Rows were chosen to be rich in hits. Some 2.2% of all compounds tested hit in one or more screens of this group.
Mito fusion yeast = inhibitors of mitochondrial division or activators of mitochondrial fusion | S. cerevisiae fusion-defective mutant growth rescue, CellTiterGlo 48 h | AID 485298 | 320,000 tested, 0.23% active | Potency, µM (top dose mostly 46.1 µM), for inactives: at the highest dose growth rescue (activation), most hits filed as activators; further: % of control where 0% means no effect; nearly all actives have a fitted effect of over 45% in size
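S. cerevisiae fusion-defective temperature-sensitive mutants (e.g. fzo1-1, mgm1-5) grown 48 h at 37C in YPEG (ethanol/glycerol non-fermentable) medium with 23 nl compound per well; growth rescue read as CellTiterGlo luminescence.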
Abeta rescue = restores growth of yeast expressing A-beta42 peptide. yeast expressing A-beta42, growth rescue, OD600, 48 h; response scale: 0% DMSO, 100% iron-clioquinol control. Potency, µM (top dose mostly 46.1 µM), hits mostly activators. 410,000 tested, 0.063% active; further: nearly all actives have a fitted effect of over 55% in size
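Yeast A-beta toxicity model in growth medium with pinned compounds, 48 h at 30 C; growth read as absorbance at 600 nm. Normalized to FeCl3/clioquinol equimolar mix (positive) and DMSO (negative).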
FUS suppressor = FUS proteinopathy suppression in yeast. 390,000 tested, 0.24% active. Potency, µM (series often up to 76.6 µM), hits mostly activators. S. cerevisiae FUS-expressing, growth rescue, OD600, 24 h;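 further: plate controls were DMSO vehicle for no effect and reference control for full effect; nearly all actives have a fitted effect of over 55% in size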
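Cultures pregrown in 2.5% raffinose medium are shifted to minimal medium containing 2% galactose to express toxic FUS. Compounds are tested at several concentrations. After 24hr at 30C, growth is quantified at 600 nm absorbance.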
aSyn rescue = rescues yeast growth from alpha-synuclein toxicity | Yeast expressing alpha-synuclein, growth rescue, BacTiter-Glo, 24 h | Potency, µM (top dose mostly 46.1 µM), for the others: at the top dose growth rescue (activation), hits mostly activators | 370,000 tested, 0.14% active | AID 652106; further: % of control where 0% means no effect; nearly all actives have a fitted effect of over 65% in size
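Readout is rescue of growth in alpha-synuclein-expressing yeast, so inhibitors of toxicity appear as activators. Growth after 24 hr at 30 deg C in galactose medium is quantified by luminescence.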
TDP43 rescue = rescues yeast growth from TDP-43 toxicity; TDP-43 expressing yeast growth rescue, BacTiter-Glo, 24 h; Potency, µM (series often up to 46.1 µM), inactives show at the highest dose growth rescue (activation), actives largely listed as activators; 410,000 tested, 1.8% active; AID 652104; further: % of control where 0% means no effect; nearly all actives have a fitted effect of over 50% in size
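Luminescence from BacTiter-Glo reports growth of TDP-43-expressing yeast after 24 hr at 30 deg C with compound. Cells were raffinose-pregrown to mid-log, then seeded in galactose medium at OD600=0.02.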
ERG Ets-DNA blk = blocks human ERG Ets domain binding to DNA | P11308 | fluorescence polarization, His-ERG Ets domain / labelled DNA | Potency, µM (series often up to 76.9 µM), for the others: top-dose FP activity, negative = inhibition, most hits filed as inhibitors | 370,000 tested, 0.028% active; active means well fitted inhibition curve with a large enough effect in the polarisation, with a control signal flat; inconclusive means small, poorly fitted or top-dose-only effect, or effect the other way, or a change in a side signal; inactive means no such curve, though single readings can be large or run the other way; the % refers to the polarisation;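 further: polarization taken with two DNA probes labelled with fluorescein and Texas red; % of control where 0% means no effect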
Target sequence (P11308 whole entry, looked up, the tested form may be a part): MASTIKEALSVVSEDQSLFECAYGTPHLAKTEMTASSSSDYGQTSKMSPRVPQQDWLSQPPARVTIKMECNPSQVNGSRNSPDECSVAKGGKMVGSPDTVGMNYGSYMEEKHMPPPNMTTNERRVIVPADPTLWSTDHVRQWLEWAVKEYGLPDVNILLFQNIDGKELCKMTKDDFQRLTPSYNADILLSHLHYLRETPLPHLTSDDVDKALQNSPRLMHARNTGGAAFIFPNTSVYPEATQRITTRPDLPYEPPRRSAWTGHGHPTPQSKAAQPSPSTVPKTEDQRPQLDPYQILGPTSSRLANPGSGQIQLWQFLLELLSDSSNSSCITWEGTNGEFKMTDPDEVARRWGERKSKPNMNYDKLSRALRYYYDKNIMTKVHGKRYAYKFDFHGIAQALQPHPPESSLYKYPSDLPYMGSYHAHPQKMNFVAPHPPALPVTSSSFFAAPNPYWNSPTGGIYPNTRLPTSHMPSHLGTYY
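His-tagged ERG Ets domain (1 uM in the protein solution; 300mM KCl, 50mM Tris-HCl, 1mM EDTA, 1mM DTT, pH 7.5) received compound, then a probe mix of 5 nM fluorescein-DNA and 100nM Texas-615-DNA. Fluorescence polarization was read for both dyes.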
Numbers without * were called inactive; i = inactive; ? = inconclusive; nt = not tested or not shown. Unless noted, the call rests on the fitted dose curve; in most records, active means well fitted curve in the direction sought with a large enough effect; inconclusive means small, poorly fitted or top-dose-only effect, or another doubt; inactive means no such curve, though single readings can be large; an effect the other way counts as inactive or inconclusive. Potency means the concentration at half of the fitted maximal effect.

SMILES	Mito fusion yeast	Abeta rescue	FUS suppressor	aSyn rescue	TDP43 rescue	ERG Ets-DNA blk
COc1ccc(CNc2oc(/C=C/c3cc(OC)c(OC)c(OC)c3)nc2C#N)cc1	nt	i	i	nt	15.7%	-1.8%
O=C(c1ccccc1)N1CCN(c2ccc(Cl)cc2)CC1	0.2%	i	i	7.6%	?	nt
COc1ccc2c(c1)NC(=O)CC(c1ccccc1)=N2	-4.3%	i	i	-8.4%	14.1µM*	1.0%
COCc1cccc(-c2csc(C(C)(O)c3ccccc3)n2)c1 (configuration not stated)	nt	i	i	-3.6%	35.5µM*	nt
CCCCCCN1C[C@@H](n2cc(COC(=O)c3ccccc3)nn2)[C@H](O)C[C@@H]1c1ccccc1	nt	i	i	25.1µM*	19.3%	nt
COc1ccc(-c2cc(-c3ccccc3O)[nH]n2)cc1OC	-8.3%	i	i	11.3%	12.6µM*	-3.5%
COc1cccc(Nc2ccc3cc(S(=O)(=O)N4CCC(C)CC4)ccc3n2)c1	nt	i	i	nt	12.6µM*	1.8%
OCc1ccccc1-c1ccc2nncn2c1	nt	i	i	?	35.5µM*	nt
Oc1ccc(-c2c(C3=CCCCC3)sc3ccccc23)cc1	-10.7%	i	i	-46.2%	20µM*	-0.3%
CCC[C@H]1[C@@H](OC(=O)NCCc2ccccc2)CC[C@@]23CCCN2C(=O)CCC[C@@H]13	nt	nt	i	nt	nt	nt
CCc1c(C)sc(NC(=O)c2cc3nc(-c4ccc(OC)cc4)cc(C(F)(F)F)n3n2)c1C(=O)OC	nt	i	i	nt	5.3%	3.3%
NC(=O)Nc1ccc(Cl)cc1	6.7%	i	i	-0.1%	-12.6%	2.9%
CCOC(=O)c1cccc(NC(=O)c2cc3c(=O)n(Cc4cccnc4)ccc3nc2C)c1	nt	i	i	nt	2.1%	6.0%
CCc1ccc(S(=O)(=O)Nc2cccc(-c3ccc(OC)nn3)c2)s1	nt	i	?	nt	17.8µM*	0.6%
CCOc1ccc(CCNC(=O)CCSCc2cccc(Cl)c2)cc1OCC	nt	i	i	nt	22.4µM*	2.5%
Cc1ccc(-c2noc(C3CCCN(C(=O)c4ccccc4Br)C3)n2)cc1 (configuration not stated)	7.2%	i	i	0.0%	12.6µM*	-7.3%
COc1cccc(Oc2cncnc2-c2ccc(OC)cc2O)c1	?	i	i	?	20µM*	1.9%
CCC(C)Cn1c(/C=C/c2ccccc2)nc2ccccc21 (configuration not stated)	nt	i	i	nt	14.1µM*	-1.1%
Cc1noc(C)c1NC(=O)Nc1cccc2c1O[C@@H](CN(C)C(=O)Nc1ccc3c(c1)OCO3)[C@@H](C)CN([C@H](C)CO)C2=O	nt	i	i	-6.7%	6.9%	8.3%
COc1cc(C)c(S(=O)(=O)NCc2ccc3c(c2)OCO3)cc1C	1.0%	i	i	?	15.8µM*	-14.6%
Cc1ccc(Sc2c(O)c3ccccc3n(C)c2=O)cc1	14.1µM*	?	i	7.2%	3.16µM*	-4.7%
O=C(Nc1c(-c2ccc(F)c(F)c2)nc2ncccn12)C1CC1	nt	nt	i	nt	nt	nt
COc1ccccc1NC(=O)c1cc2cc3ccc(OC)c(Cl)c3nc2s1	nt	i	i	nt	18.1%	-8.1%
O=C(Nc1c(C(=O)N2CCN(c3ccccc3)CC2)oc2ccccc12)c1ccc(Br)o1	nt	i	i	nt	21.6%	7.3%
Cc1cccc(C)c1NC(=O)CSc1nnc(-c2ccco2)c(-c2ccco2)n1	1.6%	i	i	7.1%	22.4µM*	4.5%
CC(C)(Cc1cc(CC(C)(C)C(=O)O)cc(C(C)(C)C)c1)C(=O)O	2.8%	i	i	3.3%	35.5µM*	10.0%
